# According to PubChem BioAssay (NCATS):
# Records with an inconclusive call do not appear. Values without a mark were called inactive. Calls of active or inactive are those of the source. Calls follow the shape of the dose curve; as a rule, active = well fitted cell-killing curve with a large enough effect; inconclusive = small, poorly fitted or top-dose-only effect, or effect the other way; inactive = no such curve, though single readings can be large or run the other way.
# Columns and labels:
# [1] = Quantitative High-Throughput drug screen in 47 multiple myeloma cell lines against the NCATS MIPE library collection: L363_DSMZ cell viability assay (AID 1918984); also: nearly all actives have a fitted effect of over 40% in size
# How it was run: (§1)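 500 cells/well per myeloma line exposed to pinned MIPE 4.0 compounds for 48 h at 37 °C, 5% CO2. Viability read as ATP by CellTiter-Glo luminescence, normalised to DMSO-only (100%) and media-only (0%) wells.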
# [2] = Quantitative High-Throughput drug screen in 47 multiple myeloma cell lines against the NCATS MIPE library collection: KMS34_JCRB cell viability assay (AID 1918985); also: nearly all actives have a fitted effect of over 40% in size
# How it was run: as §1
# [3] = Quantitative High-Throughput drug screen in 47 multiple myeloma cell lines against the NCATS MIPE library collection: OPM1_PLB cell viability assay (AID 1918989); also: nearly all actives have a fitted effect of over 40% in size
# Text: (§2) PI: Beverly A. Mock Ph.D.
# (§3) Laboratory of Cancer Biology and Genetics,
# (§4) Center for Cancer Research, National Cancer Institute,
# (§5) National Institute of Health, Bethesda, Maryland
# (§6) Drug resistance and disease progression are common in multiple myeloma (MM) patients, underscoring the need for new therapeutic combinations. […] We hypothesized that effective combinations would reduce MYC expression and enhance p16 activity. […] These preclinical data identify potentially useful drug combinations for evaluation in drug-resistant MM and reveal potential mechanisms of combined drug sensitivity.
# (§7) Described herein is the primary MIPE qHTS used to cherrypick compounds. Validated compounds were then further tested for potential synergistic activiy.
# [1] […]
# (§8) 5; Detector; 425V; Luminescence; Viewlux PerkinElmer. […]
# (§9) 1. […] Briefly, the corresponding myeloma cell lines were screened in 1,536-well plates with 500 cells, 5-uL per well for inhibition of cell viability (assessed by measuring ATP levels with CellTiterGlo). […]
# (§10) 5. Signal was measured as median relative luminescence units on a ViewLux (PerkinElmer) multiplate reader. […]
# [4] = Quantitative High-Throughput drug screen in 47 multiple myeloma cell lines against the NCATS MIPE library collection: XG6_PLB cell viability assay (AID 1919865); also: nearly all actives have a fitted effect of over 40% in size
# How it was run: as §1
# [5] = Quantitative High-Throughput drug screen in 47 multiple myeloma cell lines against the NCATS MIPE library collection: VP6_DJ cell viability assay (AID 1919867); also: nearly all actives have a fitted effect of over 40% in size
# How it was run: as §1
# [6] = Quantitative High-Throughput drug screen in 47 multiple myeloma cell lines against the NCATS MIPE library collection: OCIMY5_PLB cell viability assay (AID 1918988); settings: OCI-MY5 myeloma viability, ATP luminescence, 48 h; also: nearly all actives have a fitted effect of over 65% in size
# How it was run: as §1
# [7] = Quantitative High-Throughput drug screen in 47 multiple myeloma cell lines against the NCATS MIPE library collection: SKMM1_PLB cell viability assay (AID 1919863); settings: SKMM1 myeloma viability, CellTiter-Glo ATP, 48 h; viability: hits give low values; also: nearly all actives have a fitted effect of over 35% in size; as to viability: series mostly up to about 46 µM
# How it was run: as §1
# [8] = Quantitative High-Throughput drug screen in 47 multiple myeloma cell lines against the NCATS MIPE library collection: U266_ATCC cell viability assay (AID 1919864); also: nearly all actives have a fitted effect of over 35% in size
# Text: as §2, §3, §4, §5, §6, §7
# [1] […]
# as §8, §9, §10
# [9] = Quantitative High-Throughput drug screen in 47 multiple myeloma cell lines against the NCATS MIPE library collection: XG1_PLB cell viability assay (AID 1919866); also: nearly all actives have a fitted effect of over 35% in size
# How it was run: as §1
# [10] = Quantitative High-Throughput drug screen in 47 multiple myeloma cell lines against the NCATS MIPE library collection: OCIMY7_PLB cell viability assay (AID 1918987); settings: OCI-MY7 myeloma viability, CellTiter-Glo ATP, 48 h; also: nearly all actives have a fitted effect of over 65% in size
# How it was run: as §1
# Potency is read from the fitted curve at half-maximal effect.
SMILES,Potency [1],Potency [2],Potency [3],Potency [4],Potency [5],Potency [6],viability [7] [%],Potency [8],Potency [9],Potency [10],Potency [7]
COC(=O)C1=CCCN(C)C1,inactive,inactive,inactive,inactive,inactive,–,–,–,–,–,–
COc1ccc(C(=O)N2CCCC2=O)cc1,–,–,–,inactive,–,662 nM (active),101,inactive,inactive,–,–
O=C(O)c1nn(Cc2ccc(Cl)cc2Cl)c2ccccc12,inactive,inactive,–,inactive,–,–,–,–,–,–,–
C[C@@H]1C[C@@H]([C@H](O)CC2CC(=O)NC(=O)C2)C(=O)[C@@H](C)C1,743 nM (active),118 nM (active),833 nM (active),743 nM (active),296 nM (active),1660 nM (active),–,1050 nM (active),372 nM (active),2640 nM (active),296 nM (active)
